From PubChem BioAssay
aSyn UTR act = Activators working through SNCA 5'UTR binding (MLPCN). alpha-synuclein 5'UTR reporter, activators screen. activity score, % (tested at 7.5 µM), hits read low. 7.1% of 300,000 active; in the data active = activity score below about -60%
* hit, by the source's call. These entries were drawn from the full list.

Results for Cc1ccc(Nc2ncc3c(n2)CC(C)CC3=O)c(C)c1 (centres undefined) ?
aSyn UTR act: -82*

How did O=C(Nc1ccccc1C(F)(F)F)c1cc(-c2ccco2)on1 do in these assays?
aSyn UTR act: -127*

Results for O=C(NCSc1ccccc1)c1ccccc1 ?
aSyn UTR act: -94*

What do the screens show for `Cc1nc(NC(=O)c2ccccc2)sc1-c1csc(Nc2ccc(F)cc2)n1`?
aSyn UTR act: -94*

What do the screens show for `COc1cccc(Nc2nc(-c3ccc4c(c3)OCCO4)cs2)c1`?
aSyn UTR act: -227*

Results for COc1ccc2c(c1)sc1nc(-c3ccccc3)cn12 ?
aSyn UTR act: 105

Results for COc1ccc2c(C)cc(SCC(=O)Nc3nsc(-c4ccc(C)cc4)n3)nc2c1 ?
aSyn UTR act: -82*

How did Cc1ccc(C(=O)NC(=S)N(C)C2CCCCC2)cc1 do in these assays?
aSyn UTR act: -84*

What do the screens show for `N#CC(C#N)=C(Nc1ccc(F)cc1)SCc1cccc(Br)c1`?
aSyn UTR act: 48

How did COc1ccc2cc(CN(CC3CCCO3)C(=O)Nc3ccccc3OC)c(=O)[nH]c2c1 (centres undefined) do in these assays?
aSyn UTR act: 66

How did Cc1cc2ccccc2n1CCNC(=O)c1ccccc1 do in these assays?
aSyn UTR act: -114*
